High-throughput results as filed in PubChem.
FMDV inh: High Throughput Screening for Foot and Mouth Disease Virus Antivirals; FMDV antiviral cell-based qHTS; Potency, µM (highest dose often 57.9 µM), hits mostly inhibitors; hit rate 1.2% among 410,000; AID 1159524, 2015; calls by dose curve; tested in HEK293T cells; further: read-out not given here; nearly all actives have a fitted effect of over 45% in size
Giardia FBPA inh: qHTS Assay for Inhibitors of Fructose-1,6-bisphosphate Aldolase from Giardia Lamblia; A8B2U2; purified Giardia FBPA; Potency, µM (top dose mostly 59.6 µM), usual class: inhibitors; hit rate 0.71% among 290,000; further: nearly all actives have a fitted effect of over 55% in size
Target sequence (A8B2U2 whole entry, looked up): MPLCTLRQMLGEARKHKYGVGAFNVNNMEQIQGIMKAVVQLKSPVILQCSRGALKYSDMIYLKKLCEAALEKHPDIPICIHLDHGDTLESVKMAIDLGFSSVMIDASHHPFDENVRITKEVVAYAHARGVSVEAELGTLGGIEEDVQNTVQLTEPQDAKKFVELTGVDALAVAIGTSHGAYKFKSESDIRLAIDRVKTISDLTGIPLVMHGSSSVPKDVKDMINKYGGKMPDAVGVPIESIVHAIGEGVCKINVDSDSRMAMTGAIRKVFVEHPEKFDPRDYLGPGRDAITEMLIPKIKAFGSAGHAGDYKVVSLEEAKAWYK
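40 nM FBPA preincubated 10 min at RT with compound (up to 57.5 uM final), then substrate plus GAPDH/TPI/NAD/arsenate coupling and diaphorase/resazurin added. Fluorescence read after 20 min at RT, 525/598 nm.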
Tb PYK inh: qHTS of Trypanosoma Brucei Inhibitors; TbPYK enzyme, Kinase-Glo Plus ATP luminescence, 45 min; hit rate 0.12% among 410,000; Potency, µM (titrated, usually from 76.8 µM), most hits filed as inhibitors; AID 624173, 2012; pyruvate kinase (Trypanosoma brucei), Q57TT1; further: nearly all actives have a fitted effect of over 50% in size
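Glycolytic pyruvate kinase of T. brucei was incubated with substrate, test compound and 130 uM ADP for 45 minutes at room temperature. Luminescent Kinase-Glo Plus signal was measured after 10 minutes.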
HCMV antiviral: qHTS Assay for inhibitors of the human cytomegalovirus (HCMV); hit rate 4.5% among 410,000; activity change, negative = inhibition, % at 57.5 µM; HFF cells, HCMV-luciferase reporter, 72 h; active compounds read low; in the data active means activity change below about -60%; inconclusive means no clear call, values can overlap the other calls; inactive means above about -39%
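Compounds were evaluated in HFFs infected with an HCMV luciferase reporter virus (MOI 1 PFU/cell). Luciferase in lysates collected 72 h post infection served as the replication measure.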
Sm TGR block: qHTS Assay for the Inhibitors of Schistosoma Mansoni Peroxiredoxins. purified TGR, DTNB reduction, TNB absorbance 405 nm. Potency, µM (series often up to 114 µM), most hits filed as inhibitors. Schistosoma mansoni thioredoxin glutathione reductase (TGR), Q962Y6. hit rate 3% among 360,000; further: nearly all actives have a fitted effect of over 60% in size
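TGR 20 nM + NADPH 100 uM (dispensed conc.), cpd preinc 15 min RT; start with NADPH (500 uM addition) then DTNB (15 mM addition). Kinetic TNB absorbance, 405 nm filter. Four-parameter Hill fit across titration.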
RE007 growth inh: qHTS Assay for Inhibitors of the HIV-1 protein Vpr. Potency, µM (top dose mostly 92.2 µM), usual class: inhibitors. S. pombe RE007 Vpr strain, BacTiter-Glo ATP luminescence, 24 h. AID 651644, 2012. hit rate 0.21% among 360,000; active means well fitted falling curve with a large enough effect; inconclusive means small, poorly fitted or top-dose-only effect; inactive means no such curve, though single readings can be large or run the other way; further: nearly all actives have a fitted effect of over 50% in size
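Fission yeast RE007 carrying one integrated HIV-1 vpr copy, seeded at OD 0.01 in PMG+AL medium with 23 nL pinned compound. Grown 24 h at 30 degrees; viability read by BacTiter-Glo luminescence after 5 min.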
Numbers stand for hits; – = inactive; ? = inconclusive; · = not tested or not shown; [ ] = dose if it differs, or a comment. The list is not random: actives were taken first. Their share in the collection is about 7.7%. Unless noted, the call rests on the fitted dose curve; in most records, active means well fitted curve in the direction sought with a large enough effect; inconclusive means small, poorly fitted or top-dose-only effect, or another doubt; inactive means no such curve, though single readings can be large; an effect the other way counts as inactive or inconclusive.

SMILES | FMDV inh | Giardia FBPA inh | Tb PYK inh | HCMV antiviral | Sm TGR block | RE007 growth inh
CC(C)Cc1ccc(C(C)C(N)=NCCc2ccccc2)cc1 (stereo unspecified) | – | – | – | -86.7 | – | –
C(=N\Nc1nc(N2CCCC2)nc(N2CCCC2)n1)/c1cccnc1 | – | – | – | – | – | –
CN1CCN(c2nc(-c3cccnc3)nc3scc(-c4ccccc4)c23)CC1 | – | – | – | – | – | –
COc1ccc(N2CCN(C(=O)CSc3nnc4n3C(C)(C)Cc3ccccc3-4)CC2)cc1 | 20µM | – | – | -64 | – | –
COc1ccc(-c2cc(C(=O)O)n(Cc3ccccc3)n2)cc1 | – | · | – | – | – | ·
O=C(Nc1ccc(Cl)c(C(F)(F)F)c1)c1ccc2c(c1)CCN2S(=O)(=O)c1ccccc1 | – | · | – | -74 | – | ·
CCSc1ccc(-c2cc(NC=O)c3ncc(-c4cccc(C(=O)NCCN(C)C)c4)n3c2)cc1 | – | · | – | – | · | –[18.4 µM]
O=C(CSC1=Nc2ccccc2N=C(c2ccc(F)cc2)C1)NCc1ccccc1 | – | · | – | – | – | ·
O=c1c2c([nH]c3ccccc13)C(=C1CCCC1)CC2 | – | – | – | · | 13µM | –
CC(=O)N1CCCc2cc(S(=O)(=O)N3CCN(c4ccc(F)cc4)CC3)ccc21 | ? | · | – | – | – | ·
CCOC(=O)C1=C(N)Oc2cc(O)ccc2C1c1cccc([N+](=O)[O-])c1 (stereo unspecified) | 20µM | – | – | -69 | · | –
COc1cc(C2Nc3cccc4cccc(c34)N2)ccc1O | – | ? | – | – | 3.98µM | –
COc1cccc(/C=C/C(=O)c2ccc3c(c2)OCO3)c1OC | – | · | – | · | – | –
CCOc1ccc(CCNC(=O)COC(=O)/C=C/c2ccco2)cc1OCC | – | · | – | – | – | –
COc1cccc(CN(C)C(=O)c2cnn(-c3nccc(-c4ccc5c(c4)OCO5)n3)c2C)c1 | – | · | · | · | · | ·
COc1ccccc1N1C(=O)CC(N2CCN(c3ccc(F)cc3)CC2)C1=O (stereo unspecified) | – | – | – | – | 45µM | –
Cc1c(N)c(C)c([N+](=O)[O-])c(C)c1[N+](=O)[O-] | – | – | – | ? | – | –
Cc1ccc(-n2sc3cc(F)ccc3c2=O)c(C)c1 | ? | · | 10µM | -70 | · | 11µM
CNC(=S)N(C)[C@H]1c2c(ccc3ccccc23)OC[C@H]1CO | – | – | – | -60 | – | –
CC(N=Cc1cc([N+](=O)[O-])ccc1O)c1ccccc1 (stereo unspecified) | ? | – | – | – | – | ?
Cc1csc(SCC(=O)NCC2Cc3cc(-c4cncnc4)ccc3O2)n1 (stereo unspecified) | – | · | · | · | · | ·
Oc1ccc(NC(=S)Nc2ccccc2)cc1 | – | – | – | ? | – | –
CC(C)(C)OC(=O)N1CCC(c2c(C(=O)NCCN3CCC(Cc4ccccc4)CC3)cnn2-c2ccccc2)CC1 | ? | · | –[15.4 µM] | ? | – | ·
O=c1c2ccccc2ncn1-c1ccc(Cl)cc1 | – | – | – | – | – | –
Cc1cccc(-c2nc(C)c(CCNC(=O)C(=O)Nc3cccc(Cl)c3C)s2)c1 | – | · | – | – | – | ·
SMILES | FMDV inh | Giardia FBPA inh | Tb PYK inh | HCMV antiviral | Sm TGR block | RE007 growth inh
O=C(NCc1ccco1)c1ccc2c(c1)N(Cc1c(F)cccc1Cl)C(=O)c1ccccc1S2 | – | · | – | – | – | ·
COc1ccc(C(=O)Oc2ccc(C)cc2)cc1S(=O)(=O)N1CCOCC1 | – | · | – | – | · | –
COc1cccc(NC2=C(Cl)C(=O)OC2OC(=O)c2ccco2)c1 (stereo unspecified) | – | – | – | – | 7.94µM | –
Cc1cccc(C)c1OC(=O)Cc1ccccc1[N+](=O)[O-] | – | – | – | -64 | – | –
CSc1ccc(CCNC(=O)Cn2nc(C)n3c(cc4sccc43)c2=O)cc1 | – | · | – | – | – | ·
O=C(O)CCCCCN1C(=O)C2CCCCC2C1=O (stereo unspecified) | 4µM | – | – | – | – | –
COc1cccc(C(=O)C2CCCN(C(=O)CCc3scnc3C)C2)c1 (stereo unspecified) | – | – | – | – | – | –
COc1cccc(C=NNc2nnc(NN=Cc3cccc(OC)c3OC)c3ccccc23)c1OC | 20µM | · | – | – | · | –
COc1ccc(N2C(=O)CC(N3CCCCC3)C2=O)cc1 (stereo unspecified) | – | – | – | – | 32µM | 18µM
CN[C@H]1C[C@H]2c3[nH]c4ccc(-c5ccc(OC)cc5)cc4c3CCN2C(=O)[C@H]1[C@H](C)O | ? | · | – | -103.0 | · | –
COc1ccc2cc(C(=O)C3CCCN(Cc4cccc(C)n4)C3)ccc2c1 (stereo unspecified) | ? | – | – | -67.5 | – | –
COC(=O)C1=CO[C@@H](C)[C@@H]2CN3CCc4c([nH]c5cc(OC)ccc45)[C@@H]3C[C@H]12 | – | ? | · | · | · | ·
FC(F)Sc1ccc(NC(=S)NCc2ccccc2)cc1 | – | – | – | -88.2 | – | –
COc1cc(OC)c2c(c1)OC1Cc3cc(OC)c(OC)cc3C2O1 (stereo unspecified) | · | –[12.9 µM] | · | · | · | ·
Clc1cccc(Cl)c1CNc1ccc(N2CCCC2)cc1 | – | ? | ? | -77.5 | ? | –
CCOC(=O)[C@]12Cc3ccccc3[C@H]1N(C(C)C)C(=O)c1ccccc12 | 18µM | · | ? | -105 | · | –
Clc1ccc(-n2cccc2CN2CCc3nnc(Cc4ccccc4)n3CC2)nc1 | – | · | · | · | · | ·
O=C(Cc1ccccc1)NC(Oc1ccccc1Cl)C(Cl)(Cl)Cl (stereo unspecified) | – | – | – | – | 32µM | –
CC1CCCCC1NC(=O)COC(=O)c1ccc2c(c1Cl)C(=O)c1ccccc1C2=O (stereo unspecified) | – | – | – | -74 | – | –
CC(=O)O[C@H]1C2=C(C(=O)[C@H]3O[C@@H]31)[C@@H]1[C@@H]3[C@@H](C)OC=C4[C@H](O)[C@H]5O[C@@H]5C(=O)[C@]43C2O[C@H]1C | · | –[12.9 µM] | · | · | · | ·
CSc1ccccc1NC(=O)CN1CCN(c2ccccn2)CC1 | – | – | – | -63 | – | –
COc1ccc2cc3[n+](cc2c1OC)CCc1cc2c(cc1-3)OCO2 | ? | ? | – | -95.6 | – | ?
Cc1cc(C(=O)CSc2nc(N)cc(=O)[nH]2)c(C)n1-c1ccc(OC(F)F)cc1 | 3.5µM | – | – | -106 | – | –
Cc1ccc(NC(=O)c2ccc(-n3c(C)nnc3C)cc2)cc1F | – | · | – | – | – | ·
NC(=O)c1ccc(NC(=O)c2ccc3c(c2)CCN3S(=O)(=O)c2ccccc2)cc1 | – | · | – | – | – | –
CC1[C@H]2Cc3ccc(O)cc3[C@]1(C)CCN2C (stereo partly specified) | – | · | – | – | · | –
